From PubChem BioAssay (NCI) come the findings set out here.

Assay [1] in a line: NCI Yeast Anticancer Drug Screen. Data for the rad50 strain (AID 155).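 Further: 0% = growth of vehicle-only cultures of the same strain.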 The settings on record: S. cerevisiae rad50 strain growth inhibition; at 50.0 µM; hits give high values. In short, it runs like this: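 A DNA repair-deficient yeast mutant serves as the test organism; compound-induced growth inhibition is calculated against vehicle-treated cells.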
Assay [2] in a line: NCI Yeast Anticancer Drug Screen. Data for the mec2-1 strain (AID 157). As to conditions: S. cerevisiae mec2-1 strain, at 50.0 µM, hits give high values. Summed up:
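Cells of the genetically defined mec2-1 yeast strain are incubated with test compound. Inhibition of growth is calculated against vehicle-treated controls.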

A short description of assay [3]: NCI Yeast Anticancer Drug Screen. Data for the sgs1 mgt1 strain (AID 161).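 Further: 0% = growth of cultures given vehicle only.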 The settings on record: S. cerevisiae sgs1 mgt1 strain, at 50.0 µM, hits give high values. In short, it runs like this: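 Inhibition of yeast growth, normalised to vehicle-treated controls, is reported for a strain bearing genetic alterations in DNA damage repair.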
The nature of assay [4]: NCI Yeast Anticancer Drug Screen. Data for the cln2 rad14 strain (AID 165).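 Further: 0% = growth equal to vehicle treated cultures.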 The settings on record: S. cerevisiae cln2 rad14 strain, at 50.0 µM, hits give high values. In short, it runs like this:
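The screen exposed genetically defined yeast (cln2 rad14) to test compounds and scored growth inhibition relative to vehicle-treated controls.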

The nature of assay [5]: NCI Yeast Anticancer Drug Screen. Data for the bub3 strain (AID 167). As to conditions: S. cerevisiae bub3 mutant strain, at 50.0 µM, hits give high values. In short, it runs like this: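 Inhibition values come from growth of compound-treated mutant yeast normalised to vehicle-treated controls.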
Assay [6] can be described thus: NCI Yeast Anticancer Drug Screen. Data for the mlh1 rad18 strain (AID 175). The settings on record: S. cerevisiae mlh1 rad18 strain growth inhibition; at 50.0 µM; hits give high values. Summed up:
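Compound-treated yeast growth, normalised to vehicle controls. Strain bears defined DNA repair mutations.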

About 79,000 compounds went through this panel and 15% of them were active in at least one assay; those are over-represented in the sample as a whole. A number with no mark means an inactive call. Activity calls are given as the source filed them. No stated cut-off is given here; in the data, active means growth inhibition above about 70%; inactive means the rest.

Regarding `CC(Oc1ccccc1-c1ccccc1)C(=O)N(C)C` (stereo not given), the growth inhibition was -15.2% in assay [1]; -0.2% in assay [2]; 1.45% in assay [3]; 0.75% in assay [4]; -20.6% in assay [5]; -45.6% in assay [6].
`CCC(=O)c1cccc(-c2ccccc2)c1CC`: the growth inhibition in assay [1] is 17.9%; in assay [2], -7%; in assay [3] it was 15.9%; in assay [4], 4.05%; in assay [5], -22.6%; in assay [6] it was 12.9%.
As to `Cc1ccc(NC(=O)Oc2ccccn2)cc1`, the growth inhibition is -9.7% in assay [1]; -30.5% in assay [2]; -8.05% in assay [3]; -4.4% in assay [4]; -0.35% in assay [5]; -6.25% in assay [6].
With `c1ccc(CNc2ccccc2)cc1`, the growth inhibition was 3.6% in assay [1]; -29.5% in assay [2]; -24.4% in assay [3]; 12.1% in assay [4]; -18.9% in assay [5]; -2.1% in assay [6].
Turning to `Cc1ccc(NCCN(C)C)c2c(=O)c3cccc(O)c3sc12`, the growth inhibition in assay [1] was 73.5% (active); in assay [2] it was 35.1%; in assay [3] it was 18.2%; in assay [4] it was 26.8%; in assay [5] it was 40.4%; in assay [6], 65%.
In the case of `O=S(=O)(c1ccccc1)n1c2c(c3ccccc31)Cc1ccccc1-2`, the growth inhibition is -3.75% in assay [1]; 0.75% in assay [2]; -16.9% in assay [3]; -8.4% in assay [4]; -2.1% in assay [5]; -6.55% in assay [6].
Take `C/C(=N\N)c1ccc(Cl)cc1O`: the growth inhibition is 7.45% in assay [1]; -34.2% in assay [2]; 7.2% in assay [3]; 4.25% in assay [4]; 3.5% in assay [5]; 16% in assay [6].
For `Cc1ccccc1OCC1COCN(C(C)(C)C)CO1` (stereo not given), the growth inhibition in assay [1] is -13.5%; in assay [2], -2.2%; in assay [3], 4.95%; in assay [4] it was 7.8%; in assay [5], -20.9%; in assay [6], 19.6%.
`[O-]c1n[n+](Cc2ccc(Br)cc2)no1`: the growth inhibition was 6.95% in assay [1]; 15.2% in assay [2]; -4% in assay [3]; 1.2% in assay [4]; 18.4% in assay [5]; 28.3% in assay [6].
For the compound `CCCC1OC1(CC)C(=O)OCC(CC)(COC(=O)C1(CC)OC1CCC)COC(=O)C1(CC)OC1CCC` (stereo not given), the growth inhibition in assay [1] was -7.4%; in assay [2], -19.5%; in assay [3], 1.25%; in assay [4], -2.05%; in assay [5], 4.35%; in assay [6] it was 4%.
Turning to `COc1cc([N+](=O)[O-])ccc1P(=O)(O)O`, the growth inhibition in assay [1] is 2%; in assay [2], -5.65%; in assay [3], -1.4%; in assay [4] it was -4.35%; in assay [5], -9.95%; in assay [6] it was 14.1%.
For the compound `CSC(=S)n1nc(C)c(N=Nc2ccccc2[N+](=O)[O-])c1C`, the growth inhibition was 26.5% in assay [1]; -2.85% in assay [2]; 0.15% in assay [3]; 5.05% in assay [4]; 7.95% in assay [5]; 7.75% in assay [6].
`O=C(/C=C/c1ccc(O)cc1)c1ccc(O)cc1`: the growth inhibition in assay [1] was -30%; in assay [2], -13.7%; in assay [3], -37.8%; in assay [4] it was 0.15%; in assay [5] it was -2.9%; in assay [6] it was -20.6%.
In the case of `O=P(O)(c1cc(Cl)cc(Cl)c1)c1cc(Cl)cc(Cl)c1`, the growth inhibition in assay [1] was 2.05%; in assay [2], -7.45%; in assay [3], 10.2%; in assay [4] it was -5.1%; in assay [5], -7.1%; in assay [6], -4.5%.
For `Nc1ncnc2oc(-c3ccccc3)nc12`, the growth inhibition is 1.3% in assay [1]; -0.85% in assay [2]; -6.35% in assay [3]; -40% in assay [4]; -4.25% in assay [5]; 13.7% in assay [6].
`BrC12c3ccccc3C(Br)(c3ccccc31)c1ccccc12`: the growth inhibition was 5.95% in assay [1]; 5.6% in assay [2]; -3.15% in assay [3]; -7.4% in assay [4]; -5.3% in assay [5]; 6.2% in assay [6].
Regarding `Cc1cccc2c1C(=O)C1(Cc3ccccc3C1=O)C2` (stereo not given), the growth inhibition in assay [1] is -13.4%; in assay [2], -6.95%; in assay [3], -15.1%; in assay [4] it was -5.15%; in assay [5], 2.4%; in assay [6] it was -3.2%.
On to `CN(C)c1ccc(/C=C/c2ccc(/C=C/c3ccc(N(C)C)cc3)cc2)cc1`, for which the growth inhibition in assay [1] was -15.1%; in assay [2], -9.9%; in assay [3], 5%; in assay [4] it was 10.2%; in assay [5], -11.4%; in assay [6], 20.8%.
Turning to `COc1cc(/C(C#N)=C/c2ccccn2)c([N+](=O)[O-])cc1OC`, the growth inhibition in assay [1] is -7.9%; in assay [2], -2%; in assay [3], 6%; in assay [4], -36.6%; in assay [5], 4.5%; in assay [6], -5.9%.
For `CCOC(=O)c1[nH]c(C)c(C(=O)OC(C)(C)C)c1C`, the growth inhibition in assay [1] was 4.55%; in assay [2], 14.8%; in assay [3], 0.35%; in assay [4], 10.4%; in assay [5], -4.65%; in assay [6] it was 0.45%.
